Source: PubChem (several laboratories)
HSF1 inh: HSF1 inhibition. NIH3T3-HGL HSE-luciferase, MG132-induced, luminescence 8 h; hits give low values. activity change, negative = inhibition, % at 7.5 µM (by protocol). actives 0.77% (n = 300,000);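 active = more than half of replicate wells show activity change below -50%, luminescence cut by over half; inconclusive = some wells, but at most half, below -50%; inactive = no replicate well below -50%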;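 note: luciferase reports HSF-1 transcriptional activity via heat shock element; 0% = median of DMSO wells and -100% = zero luminescence signal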
TROY NFkB inh: inhibitors of TROY-dependent NF-kB signaling. Q293 LMP1-TROYcd NF-kB luciferase reporter, 4 h. inhibition, % at 10 µM. actives 0.98% (n = 360,000). AID 1347056;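 active = compounds whose plate-normalised and pattern-corrected inhibition of the luciferase reporter signal at the single screening dose is 50% or more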
TWEAK Fn14 block: blocks TWEAK-Fn14 interaction in a reporter cell assay | TWEAK-stimulated Fn14 reporter cells, luciferase luminescence, 8 h | inhibition, % at 10 µM | actives 2% (n = 360,000) | AID 1159606; in the data active = inhibition above about 50%
HSF-1 act: increases HSF-1 driven luciferase reporter signal | NIH3T3-HGL HSF-1 luciferase reporter, MG132, 8 h; 100% = twice DMSO control signal | activation, % at 9 µM | actives 1.7% (n = 300,000);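 active = mean replicate activation of at least 50% with a set share of replicates each reaching 50%; inconclusive = only one of those two conditions met; inactive = mean below 50% and too few replicates reaching it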;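 note: 0% = median of the neutral control wells and 100% = twice that signal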
LMP1 NFkB inh: reduces LMP1-driven NF-kappaB luciferase signal. inhibition, % at 12.5 µM. actives 0.69% (n = 350,000). LMP1-induced NF-kappaB luciferase reporter cells, luminescence. AID 504558; in the data active = inhibition above about 41%; inconclusive = no clear call, values can overlap the other calls;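 note: 0% = neutral control wells and 100% = reference inhibitor control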
LGR2 antag: blocks bursicon-induced cAMP signaling via Drosophila LGR2. HEK293 LGR2, CRE-luciferase, bursicon-stimulated, 4 h. inhibition, % at 9.99 µM. actives 0.35% (n = 380,000);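 active = drop in luminescence signal, shown as inhibition above about 50% in the replicate tests, limit read from the data, passing the limit was not always enough; inconclusive = probably only some replicates passing the limit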;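 note: agonist challenge used bursicon conditioned medium at about half maximal strength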
* marks the source's active call; other numbers are inactive results; u = inconclusive; x = no result shown. A selection: hits, their analogues and other compounds. The true share with any hit is near 3.6%.

SMILES | HSF1 inh | TROY NFkB inh | TWEAK Fn14 block | HSF-1 act | LMP1 NFkB inh | LGR2 antag
CN(C)C(=O)On1c(-c2ccccc2)nc2ccc(Cl)cc21 | 8.5 | -66.2 | 1.0 | 20.5 | -10.4 | x
CC12CCC3C(CC=C4CC5(CCC43C)OCCO5)C1CCC2=O (stereo unspecified) | -73.5* | 8.2 | 5.2 | -79.1 | -6.5 | x
N#Cc1cccc(-c2ccc([C@H]3[C@H]4CN(C(=O)Cc5cccnc5)CCCCN4[C@H]3CO)cc2)c1 | x | x | x | x | x | -19.9
CN(C)c1ccc(/C=C/C=C2/C(=O)NC(=O)N(c3ccccc3)C2=O)cc1 | 73.3 | 4.8 | 92.2* | 119.0* | -54.2 | x
CCOC(=O)[C@]12Cc3ccc(C)cc3[C@H]1N(C1CCCCC1)C(=O)c1cc(OC)ccc12 | x | 47.9 | 101.2* | x | x | 54.7*
C=CCn1c(O)c(/C(C)=N/N2CCCCC2)c(=O)[nH]c1=O | 25.4 | -20.9 | 17.1 | 67.0* | 13.9 | -10.7
COc1cccc(-c2ccc([C@H]3[C@@H](CO)N4CCCCN(C(=O)Cc5ccncc5)C[C@H]34)cc2)c1 | x | x | x | x | x | 8.3
Nc1c(C(=O)OCC2CCCO2)c2nc3ccccc3nc2n1Cc1cccs1 (stereo unspecified) | 14.4 | 68.2* | 48.9 | 24.2 | -11.7 | x
O=C(Nc1ccc(OC(=O)N2CCCCC2)cc1)N1CCOCC1 | -11.7 | 85.2* | 94.0* | -21.3 | 29.5 | 11.9
CCOC(=O)[C@]12Cc3cc(C)ccc3[C@H]1N(CCC(=O)OC)C(=O)c1ccccc12 | x | 20.8 | 17.7 | x | x | 52.8*
COc1cccc(-c2ccc([C@H]3[C@H](CO)N4CCCCN(C(=O)Cc5ccncc5)C[C@@H]34)cc2)c1 | x | x | x | x | x | 0.1
CN1C(=O)/C(=C/c2ccc(Cl)s2)C(=O)NC1=S | -0.6 | 3.9 | 38.3 | -4.8 | -3.9 | 4.2
N#Cc1cccc(-c2ccc([C@@H]3[C@@H](CO)N4CCCCN(C(=O)Cc5ccccc5)C[C@H]34)cc2)c1 | x | x | x | x | x | -12.8
COc1ccc(Cn2c(N)c(C(=O)NCc3ccco3)c3nc4ccccc4nc32)cc1OC | x | 66.6* | 18.9 | x | 2.9 | x
COc1ccc(-n2nnnc2C(c2cc3ccccc3o2)N2CCC(n3c(=O)[nH]c4ccccc43)CC2)cc1 (stereo unspecified) | x | 68.4* | 103.1* | x | x | 76.1*
O=C(c1ccc(Cl)cc1)C12CN3CN(CN(C3)C1)C2 | 3.5 | x | 62.5* | 32.9 | -1.5 | x
CC=Cc1ccc2n(c1=O)C[C@@H]1[C@@H](CO)[C@H](C(=O)OC)[C@H]2N1S(=O)(=O)c1cccc(C)c1 (mixture of isomers) | x | x | x | x | x | -5.2
O=C(Cc1ccccc1)N1CC2(C1)[C@H](c1ccccc1)[C@@H](CO)N2Cc1cccc(F)c1 | x | x | x | x | x | -0.1
COc1cc(/C=C/c2nc3ccccc3c(=O)n2-c2ccc(O)cc2)ccc1O | 14.7 | 27.4 | 54.2* | 14.9 | -6.9 | 15.6
COC(=O)[C@H]1[C@H](CO)[C@H]2Cn3c(ccc(C4=CCCC4)c3=O)[C@@H]1N2C(=O)C1CCCCC1 | x | x | x | x | x | -4.7
COC(=O)C1=C(c2ccc3ccccc3c2)C[C@@H]2CC[C@H]1N2C(=O)N1CCC(O)CC1 | x | 2.1 | 1.4 | x | 84.6* | x
COc1cc2c(cc1/C=C/[N+](=O)[O-])OCO2 | 190.1 | 61.5* | 63.7* | 263.4* | -0.5 | 103.1*
O=C1CNC[C@H]2[C@@H](c3ccc(Br)cc3)[C@@H](CO)N12 | x | x | x | x | x | 7.5
COC(=O)[C@H]1[C@H](CO)[C@H]2Cn3c(ccc(-c4cccc(OC)c4)c3=O)[C@@H]1N2C(=O)c1cnccn1 | x | x | x | x | x | -2.1
COC(=O)[C@@H]1[C@@H](CO)[C@@H]2Cn3c(ccc(-c4cccc(OC)c4)c3=O)[C@H]1N2C(=O)c1cnccn1 | x | x | x | x | x | -17.3
SMILES | HSF1 inh | TROY NFkB inh | TWEAK Fn14 block | HSF-1 act | LMP1 NFkB inh | LGR2 antag
Cc1ccc(C[n+]2c(-c3ccc(C)cc3)cc(-c3ccc(C)cc3)cc2-c2ccc(C)cc2)cc1 | 9.0 | 42.0 | 92.5* | 1.0 | u | x
CNc1ccc2oc(C[C@H]3O[C@@]4(CC[C@H]3C)O[C@H]([C@H](C)C(=O)c3ccc[nH]3)[C@H](C)C[C@H]4C)nc2c1C(=O)O | -20.3 | 53.4* | 103.6* | -20.1 | 69.7* | -10.4
COc1ccc(CCNCc2sccc2C)cc1OC | -1.3 | 11.3 | 76.7* | 15.5 | 3.5 | 17.1
COCCNC(=O)c1c(NC(=O)c2ccc(Br)o2)n(Cc2ccccc2)c2nc3ccccc3nc12 | 29.7 | 68.1* | 58.0* | 65.9* | 2.2 | 15.4
CCn1c(O)c(C=Nc2ccc(S(N)(=O)=O)cc2)c(=O)[nH]c1=S | 9.8 | 52.5* | 20.8 | 9.4 | -7.2 | -6.7
COc1ccc(Oc2cc(NC(=O)c3nn(C)cc3[N+](=O)[O-])cc([N+](=O)[O-])c2)cc1 | -53.8* | -8.6 | 25.2 | -56.6 | -5.0 | 3.6
CCCN1[C@@H]2Cn3c(ccc(-c4ccc(OC)cc4)c3=O)[C@H]1[C@@H](C(=O)OC)[C@@H]2CO | x | x | x | x | x | 5.4
O=c1[nH]c(O)c(/C=C2/C=CC(c3cc(Cl)ccc3Cl)=N2)c(=O)[nH]1 | -0.2 | 84.5* | 44.9 | 1.8 | 6.1 | -57.4
Clc1ccc(COC(Cn2ccnc2)c2ccc(Cl)cc2Cl)cc1 (stereo unspecified) | 7.0 | 10.4 | -15.8 | 15.3 | -5.3 | 23.6
COc1cccc(-c2ccc([C@@H]3[C@@H](CO)N4CCCCN(C(=O)Cc5ccncc5)C[C@H]34)cc2)c1 | x | x | x | x | x | -3.4
COc1ccc(-[n+]2c(-c3ccccc3)cc(-c3ccc(C)cc3)cc2-c2ccccc2)cc1 | -16.8 | 49.0 | 60.5* | -14.6 | -0.9 | 28.4
O=C(Cc1ccccc1)N1CCCCN2[C@H](CO)[C@H](c3ccc(C#CC4(O)CCCC4)cc3)[C@@H]2C1 | x | x | x | x | x | -0.8
Cc1cccc(N2C(=O)NC(=O)/C(=C\c3cccn3-c3ccc(Cl)cc3)C2=O)c1 | x | 30.5 | 61.1* | x | -1.1 | 60.1*
CCN(CC)c1ccc(CN2CC=C(c3ccc(F)cc3)CC2)cc1 | 2.9 | 7.7 | 21.7 | 7.4 | -1.4 | x
